ATG4B inh: blocks human ATG4B protease cleavage of LC3 substrate. AID 504462. 340,000 tested, 0.51% active. inhibition, % at 8.33 µM. ATG4B cleavage of LC3-PLA2, NBD-HPC fluorescence, 1 h. Q9Y4P1; in the data active means inhibition above about 40%
NRP1-CendR mod: alters CendR peptide binding to human NRP-1; 360,000 tested, 0.85% active; FAM-RPARPAR peptide binding to NRP-1, fluorescence polarization; inhibition, % at 25 µM;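 active means inhibition or corrected inhibition above about 18%, plus a signal ratio from 0.5 to 1.5, limit read from the data, passing the limit was not always enough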
PKA-R1A activ: activators of PKA-R1A complex | P00514+P68181 | PKA-R1A dissociation, Cy5-IP20 fluorescence polarization; scaled: DMSO 0%, 113 µM cGMP 100% | activation, % at 11.4 µM | 340,000 tested, 0.083% active;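 active means percent activation above the mean of all tested compounds plus 3 SD, cut at about 19% in these data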;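 further: higher means more PKAc released from R1A so a rise in polarization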
VLA-4 inh: inhibition in a human VLA-4 binding assay. P13612. VLA-4 expressing cells, ligand binding flow cytometry. inhibition, % (about 7 µM as worked out from the volumes in the protocol). 330,000 tested, 0.2% active. AID 2557
Target sequence (P13612 whole entry, looked up): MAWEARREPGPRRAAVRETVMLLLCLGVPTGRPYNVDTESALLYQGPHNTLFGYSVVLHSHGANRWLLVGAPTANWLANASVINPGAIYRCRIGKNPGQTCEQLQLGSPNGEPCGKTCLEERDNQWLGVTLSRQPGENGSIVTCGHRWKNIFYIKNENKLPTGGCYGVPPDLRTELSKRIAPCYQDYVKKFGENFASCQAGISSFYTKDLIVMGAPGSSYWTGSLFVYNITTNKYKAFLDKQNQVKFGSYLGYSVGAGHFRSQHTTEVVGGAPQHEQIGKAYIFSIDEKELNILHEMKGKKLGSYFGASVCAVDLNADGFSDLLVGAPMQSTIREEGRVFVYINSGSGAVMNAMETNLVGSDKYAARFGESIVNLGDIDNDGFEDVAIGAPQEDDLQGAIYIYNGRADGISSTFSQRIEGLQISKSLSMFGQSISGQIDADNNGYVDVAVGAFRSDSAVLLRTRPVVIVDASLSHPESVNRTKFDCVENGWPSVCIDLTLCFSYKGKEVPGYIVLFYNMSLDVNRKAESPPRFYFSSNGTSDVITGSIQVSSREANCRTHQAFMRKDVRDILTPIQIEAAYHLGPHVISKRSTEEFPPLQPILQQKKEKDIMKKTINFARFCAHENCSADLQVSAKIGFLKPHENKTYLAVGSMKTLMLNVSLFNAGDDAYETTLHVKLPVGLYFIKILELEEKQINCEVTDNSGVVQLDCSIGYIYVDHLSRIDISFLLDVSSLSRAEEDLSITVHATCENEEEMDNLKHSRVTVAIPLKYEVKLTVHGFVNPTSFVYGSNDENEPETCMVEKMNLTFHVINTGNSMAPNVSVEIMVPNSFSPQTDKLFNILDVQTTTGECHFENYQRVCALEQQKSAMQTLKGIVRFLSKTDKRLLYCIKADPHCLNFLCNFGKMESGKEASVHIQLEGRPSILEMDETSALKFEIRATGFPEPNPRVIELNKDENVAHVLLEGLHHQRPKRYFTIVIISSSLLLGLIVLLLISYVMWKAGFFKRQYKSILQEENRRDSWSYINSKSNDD
PKA-R2B activ: activates the human PKA-R2B holoenzyme complex | P22694+P31323 | PKA-R2B holoenzyme dissociation, Cy5-IP20 fluorescence polarization; R2B truncated from residue 108, S112A mutant; 0% DMSO only, 100% 113 µM cGMP | activation, % at 11.4 µM | 340,000 tested, 0.079% active;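 active means activation above a cutoff set at the mean over all compounds plus 3 SD, cut at about 18% in these data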;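 further: higher means more holoenzyme dissociation and a rise in polarization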
ATG4B conf: ATG4B (human) inhibition, single-dose confirmed. ATG4B protease fluorescent substrate cleavage assay. AID 504757. shares compounds with ATG4B inh. 320 tested, 92% active. inhibition, % at 8.33 µM; in the data active means inhibition above about 39%
PLA2 counter: PLA2 (human) inhibition in ATG4B counter-screen | shares compounds with ATG4B inh | 1,600 tested, 66% active | AID 588402 | purified PLA2, NBD-C6-HPC fluorescence, 45 min | inhibition, % at 8.33 µM
Active calls of the source: *; i = inactive; . = no result shown. In the library only some 1.6% were active in any assay of this set; here they are far more common. Unless noted, no stated cut-off is given here; in the data, active means inhibition above about 50%; inactive means the rest.

SMILES	ATG4B inh	NRP1-CendR mod	PKA-R1A activ	VLA-4 inh	PKA-R2B activ	PLA2 counter	others
Fc1ccc(C2c3[nH]c4ccccc4c3CCN2Cc2cccn2-c2ncccn2)cc1 (stereo not drawn)	41*	-15	0	8	7	36	ATG4B conf=70*
CC1(C)Cc2c(sc3c2c(=N)n(Cc2ccco2)c(=O)n3CC(=O)Nc2cccc(Cl)c2)CO1	53*	-6	-3	3	-7	60*
Cc1ccc(S(=O)(=O)NCCC(=O)N2CCCCCCC2)cc1	0	-4	-4	2	-3	.
CCOC(=O)c1sc2nc(C)nc(SC(C)C(=O)N(C)c3ccccc3)c2c1C (stereo not drawn)	-15	0	15	-8	-3	.
CC(c1ccccc1)N1CC(C(=O)Nc2ccc(F)cc2)CC1=O (stereo not drawn)	3	8	11	-7	-6	.
O=C(O)CSc1cccc[n+]1[O-]	-3	1	-2	11	-2	.
O=C(Cn1c(=O)oc2ccccc21)Nc1ccc(F)cc1	-3	-2	-5	1	-5	.
Cc1ccc(NC(=S)NC2CCSc3ccccc32)cc1C (stereo not drawn)	41*	-4	6	14	2	53*
Oc1nc(Nc2cccc(Cl)c2)sc1/C=C1\C=Nc2ccccc21	73*	-22	-4	-17	3	83*
Cc1cc(NCc2ccc(F)cc2Cl)n2nnnc2n1	48*	3	-11	3	-7	48	ATG4B conf=70*
CC(C)Cn1c(SC(C)C(=O)Nc2ccc3c(c2)OCCO3)nc2ccccc2c1=O (stereo not drawn)	49*	-3	-8	.	-8	55*
O=C(NC(=S)NCCC1=CCCCC1)c1ccc(Br)o1	40*	4	2	2	-10	36	ATG4B conf=62*
CCOC(=O)c1oc2ccc(Br)cc2c1CSc1nnc(C)s1	64*	-3	-6	-1	-8	67*
CCN(C[C@H]1N[C@@](CC)(C(=O)OC)[C@H]2C(=O)N(Cc3ccccc3)C(=O)[C@@H]12)S(=O)(=O)c1ccc(OC)cc1	-2	3	0	-8	-9	.
Cc1cccc(NC(=O)CSc2nnc(-c3cc(C)n(-c4ccccc4)c3C)o2)c1C	41*	-1	3	10	-14	56*
O=C(CN(c1cccc(C(F)(F)F)c1)S(=O)(=O)c1ccc(Cl)c([N+](=O)[O-])c1)NCc1ccccc1Cl	54*	-9	-4	9	-1	53*
Cc1ccc(-c2csc(NCCc3nc4cc(Cl)c(Cl)cc4n3CCCO)n2)cc1	-5	2	-1	-10	-11	.
COc1ccccc1C(=O)COC(=O)Cc1ccccc1F	8	2	0	7	-2	.
Cc1ccc2c(c1)nnn2C1CCN(S(=O)(=O)c2ccc(C(=O)N3CC(C)CC(C)C3)cc2)CC1 (stereo not drawn)	59*	1	-2	9	6	73*
CC(C)[C@H]1C=C(C(=O)O)O[C@@H](OCc2ccc(CO)cc2)C1	-1	-4	6	-16	-7	.
O=C(CSc1nnc(-c2cc3ccccc3cc2O)n1Cc1ccco1)N1CCc2ccccc2C1	41*	0	0	-4	5	54*
Cc1c(CCC(=O)O)c(=O)oc2cc3occ(C(C)(C)C)c3cc12	44*	2	-9	11	2	61*
O=C(Nc1ccccc1)C1=C(Nc2ccccc2)CSC1	.	-14	0	.	-8	.
Cc1ccc(OCc2cc(C(=O)NC3CCOC3)no2)cc1C (stereo not drawn)	7	0	-1	4	5	.
O=C(CCC1CCCCC1)Nc1ccccc1-c1ccccc1	53*	2	4	-8	2	54*
CCCCN1C(=O)/C(=C/C=C2\SCCN2C)SC1=S	73*	132	-5	.	-8	80*

Bioassay records as filed in PubChem.
